FLuc counter: firefly luciferase modulation, counter-screen for miR-21 project. purified FLuc, Km substrates, luminescence inhibition. hit rate 6.9% among 360,000. P08659. AID 588342. Potency, µM (doses to about 57.5 µM), most hits filed as inhibitors; note: nearly all actives have a fitted effect of over 55% in size
Target sequence (P08659 whole entry, looked up): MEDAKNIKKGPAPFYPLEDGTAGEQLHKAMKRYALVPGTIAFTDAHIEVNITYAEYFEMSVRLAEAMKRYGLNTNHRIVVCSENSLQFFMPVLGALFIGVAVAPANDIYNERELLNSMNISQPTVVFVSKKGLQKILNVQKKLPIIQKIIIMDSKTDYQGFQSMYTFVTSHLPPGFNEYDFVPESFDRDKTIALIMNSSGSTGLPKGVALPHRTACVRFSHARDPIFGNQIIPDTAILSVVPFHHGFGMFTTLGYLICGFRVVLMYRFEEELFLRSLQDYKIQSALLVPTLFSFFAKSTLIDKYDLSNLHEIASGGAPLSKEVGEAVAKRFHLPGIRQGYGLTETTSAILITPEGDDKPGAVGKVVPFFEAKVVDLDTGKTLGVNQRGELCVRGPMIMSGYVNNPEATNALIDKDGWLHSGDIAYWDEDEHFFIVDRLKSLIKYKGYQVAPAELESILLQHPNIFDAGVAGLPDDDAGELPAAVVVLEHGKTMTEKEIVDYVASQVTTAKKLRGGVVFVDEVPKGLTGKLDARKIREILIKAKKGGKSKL
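Purified P. pyralis luciferase (10nM final) with 10uM D-luciferin and 10uM ATP (Km levels) in 50mM Tris acetate pH 7.5, 10mM Mg acetate, 0.01% Tween-20, 0.05% BSA; qHTS 6-point titration, ~60 µM downward; luminescence read.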
SMN2 splice up: enhancers of SMN2 splice variant expression | AID 1458 | hit rate 2.8% among 210,000 | Potency, µM (doses to about 46.1 µM), most hits filed as activators | HEK293 SMN2-luciferase splicing reporter, luminescence, 30-36 h; note: nearly all actives have a fitted effect of over 55% in size
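qHTS luciferase splicing reporter: luminescence rises when SMN2 exon 7 is included in transfected HEK293 cells. Compound exposure lasted 30-36 h at 37C, with 4.5 mM final sodium butyrate as control, followed by a ONE-Glo read.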
Rab9 promoter act: Rab9 promoter activation; Huh7 Rab9 promoter-luciferase reporter, luminescence, 24 h; Potency, µM (series often up to 9.22 µM), most hits filed as activators; hit rate 2.8% among 320,000; note: nearly all actives have a fitted effect of over 60% in size
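Rab9 promoter-driven luciferase in stably transfected Huh7 cells; 1500 cells/well rested 2 h, exposed to compound in DMSO for 24 h at 37 °C, 5% CO2. Luminescence read 10 min after adding luciferase reagent at ambient temperature.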
ELG1 genotox: induces genotoxicity in HEK293T cells with luciferase-tagged ELG1. Potency, µM (highest dose often 46 µM), most hits filed as activators. HEK293T ELG1-luciferase reporter, luminescence, 16 h. hit rate 1.3% among 330,000; note: nearly all actives have a fitted effect of over 60% in size
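Luminescence read-out: rising ELG1-luciferase signal, reflecting elevated ELG1 protein under genetic stress, flags genotoxic compounds. Cells were treated for 16 hr at 37 °C before ONE-Glo detection.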
NPC1 prom act: activates the NPC1 promoter; Huh7 NPC1 promoter luciferase reporter, 24 h; Potency, µM (titrated, usually from 9.22 µM), usual class: activators; hit rate 2.4% among 320,000; AID 485313; note: nearly all actives have a fitted effect of over 60% in size
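NPC1 promoter–luciferase Huh7 cells; 24 h compound; luminescence.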
ELG1 repair inh: ELG1-dependent DNA repair inhibition; Potency, µM (series often up to 46.1 µM), most hits filed as inhibitors; AID 504467; HEK293T ELG1-luciferase reporter, luminescence, 16 h; DNA damage induced by 5-fluorouridine; hit rate 2.3% among 330,000; note: nearly all actives have a fitted effect of over 55% in size
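Quantitative HTS, concentration-response format. 2,000 cells/well co-treated with 5-fluorouridine and compound, 16 hr in 5% CO2 at 37 °C; ONE-Glo luminescence read after 30 min.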
Hits are given with their value; n = inactive; u = inconclusive; x = no result shown; [ ] = another dose, or the depositor's remark. Most compounds without a hit are left out; they make up all but 9.2% or so of the library. Calls come from the whole dose curve; as a rule, active = well fitted curve in the direction sought with a large enough effect; inconclusive = small, poorly fitted or top-dose-only effect, or another doubt; inactive = no such curve, though single readings can be large; an effect the other way counts as inactive or inconclusive.

SMILES	FLuc counter	SMN2 splice up	Rab9 promoter act	ELG1 genotox	NPC1 prom act	ELG1 repair inh
CN(C)c1ccc(NC(=O)C(=O)C2C(=O)Nc3ccccc32)cc1 (stereo not given)	11µM	x	n	u	n	u
CC(NC(=O)c1ccccc1)C(=O)NC1CCCc2ccccc21 (stereo not given)	n	x	n	n	n	n
CCS(=O)(=O)N1Cc2ccccc2CC1C(=O)Nc1ncc(C)s1 (stereo not given)	u	12.6µM	u	u	n	u
O=C(NCc1ccc2c(c1)OCO2)c1cc(-c2ccc(Cl)cc2Cl)on1	12µM	n	n	n	n	n
Cc1ccc(C(=O)Nc2nc(-c3cc(Cl)sc3Cl)cs2)cc1	9.53µM	n	n	n	n	9.2µM
Cc1nnc(SC(C)C(=O)NCC2CCCO2)s1 (stereo not given)	n	x	n	n	n	n
CC(=O)c1cccc(S(=O)(=O)NCC2CCCCC2)c1	n	u	u	n	0.0005µM	n
COC(=O)c1cc(S(=O)(=O)N2CCN(c3ccc(OC)cc3)CC2)c[nH]1	n	x	x	x	x	x
O=C(Nn1c(C2CC2)nc2ccccc2c1=O)c1ccco1	n	n	n	n	n	n
O=C(CSc1nc(-c2ccccc2)cs1)NCc1ccco1	u	n	n	23µM	n	u
Cn1nnc(NC(=O)c2ccccc2F)n1	n	n	n	n	n	n
COc1cccc(CNC(=O)Cn2nc(C)n3c(cc4cc(C)ccc43)c2=O)c1OC	n	n	x	x	x	x
Cc1ccc(Cn2c(C)c(CNCCCc3ccccc3)c(C(=O)O)c2C)cc1	n	n	x	x	x	x
COc1ccc(OCCC(=O)N2CCCCC2)cc1	u	18µM	n	n	n	u
COc1ccc(N=Cc2c(O)c3ccccc3oc2=O)cc1	0.757µM	n	n	n	n	u
O=C(Nc1ncccn1)c1cccc(F)c1	n	x	n	n	n	n
COc1cc(NC(=O)CCc2c(C)nc3c4c(C)cc(C)nc4nn3c2C)cc(OC)c1	n	n	x	x	x	x
Cc1csc(NC(=O)CCC(=O)c2cccs2)n1	n	n	n	n	n	u
COc1cccc(NC(=O)Nc2cc(-c3cn4cccnc4n3)ccc2OC)c1	1.3µM	8.9µM	x	x	x	x
CCC(C(=O)OCC(=O)N(C)c1c(N)n(Cc2ccccc2)c(=O)[nH]c1=O)c1ccccc1 (stereo not given)	n	x	n	n	n	n
COc1ccc(NC(=O)/C=C/c2ccc(OC)c(OC)c2)cn1	u	x	n	n	n	n
Cn1c(C(=O)NCc2ccc(F)cc2)cc2cc(S(=O)(=O)N3CCCCC3)ccc21	n	x	x	x	x	x
Brc1ccc(-c2ccccc2)cc1	n	n	n	n	n	n
Cc1ccc(NC(=O)c2ccccc2Cl)c(Cl)c1	19µM	n	u	n	n	u
CC(/C=N/NC(=O)c1cnccn1)=C\c1ccco1	12µM	x	u	u	u	u
SMILES	FLuc counter	SMN2 splice up	Rab9 promoter act	ELG1 genotox	NPC1 prom act	ELG1 repair inh
Cc1ccc(O)c(NC(=O)c2cc(-c3ccc4c(c3)OCO4)on2)c1	u	n	x	x	x	x
COc1cccc(Nc2cc(C)nc3nc(-c4ccc(Cl)cc4)nn23)c1	n	n	x	x	x	x
O=C(c1cc(-c2ccco2)on1)N1CCCc2ccccc21	u	n	n	n	n	u
CSc1ncccc1C(=O)OCC(=O)c1ccccc1Br	8.5µM	n	n	n	n	n
COc1c(C)cc(Br)cc1C(=O)Nc1cccc(-c2nc3ncccc3o2)c1	n	n	n	n	n	18µM
CS(=O)(=O)c1ccc2nc(NC(=O)c3ccccc3)sc2c1	2.1µM	x	0.5µM	u	0.63µM	u
Oc1c(C=Nc2ccccc2)sc2ccccc12	n	x	n	n	n	n
Cc1ccc(-c2nnc(-c3ccc4c(c3)OCO4)o2)cc1	1.35µM	11.2µM	0.708µM	6.51µM	1µM	u
Cc1ccc(C(=O)CNc2ccccc2)cc1	9.5µM	x	n	u	n	u
CCOC(=O)CC(Nc1nc(N2CCOCC2)nc(N2CCOCC2)n1)c1ccccc1Cl (stereo not given)	n	n	n	n	n	9.2µM
NS(=O)(=O)c1ccc2nc(NC(=O)c3ccncc3)sc2c1	6.7µM	x	n	n	n	u
CC(CC(=O)Nc1ccc(S(=O)(=O)Nc2ncccn2)cc1)c1ccccc1 (stereo not given)	n	x	n	n	n	n
O=C(c1cc(F)cc(F)c1)N1CCC(c2nc(-c3ccc(S(=O)(=O)N4CCCC4)cc3)no2)CC1	n	n	x	x	x	x
Cc1ccc(NCCC(=O)c2cccs2)cc1C	3.38µM	u	u	u	n	u
O=C(CCCCn1c(=O)c2ccccc2n(Cc2cccc(F)c2)c1=O)NCc1ccc2c(c1)OCO2	n	n	x	x	x	x
Oc1ccc(C2C[C@H]3CC[C@@H]2C3)cc1O (stereo not given in full)	12µM	x	n	u	n	n
O=C(Oc1c(CN2CCOCC2)cc(Cl)c2cccnc12)c1ccccc1F	n	n	n	n	n	10µM
Cn1cccc1C(=O)OCc1csc(-c2ccccc2)n1	0.675µM	11.2µM	1.12µM	u	2.51µM	u
CCc1nnc(NC(=O)c2ccc(S(=O)(=O)N(CC(C)C)CC(C)C)cc2)o1	n	n	n	n	n	u
CC1=NC(=O)C(N=Nc2cccc(C(=O)O)c2)N1c1ccccc1 (stereo not given)	0.43µM	0.5µM	1.3µM	u	u	u
CCCc1c(C)c2ccc(OCC(C)=O)cc2oc1=O	u	n	u	u	u	u
Cc1ccc2c(COC(=O)C34CC5CC(CC(C5)C3)C4)cc(=O)oc2c1	u	n	4µM	u	u	u
O=C(N/N=C/c1ccccn1)c1cc(-c2ccccc2Cl)n[nH]1	23.9µM	n	n	n	n	n
COCCNC(=O)c1cc(-c2cccnc2)nc2ccc(Br)cc12	u	n	n	n	n	n
COc1ccc(-c2cn3c(C)c(C(=O)NC(C)C)sc3n2)cc1	u	n	u	n	n	n
SMILES	FLuc counter	SMN2 splice up	Rab9 promoter act	ELG1 genotox	NPC1 prom act	ELG1 repair inh
O=C(CSc1nnc(SCc2ccccc2Cl)s1)N/N=C/c1ccc(C(=O)O)cc1	3.38µM	x	n	n	n	n
COc1ccc(C)cc1NC(=O)N1CCN(S(=O)(=O)c2ccc3c(ccn3C)c2)CC1	n	x	x	x	x	x
CSc1nnc(NC(=O)C23CC4CC(CC(C4)C2)C3)s1	23.9µM	x	u	n[9.26 µM]	u	u
CN(C)c1ccc(N=Cc2nc(-c3ccccc3)oc2OC(=O)c2cccc(Br)c2)cc1	u	16µM	n	u	u	u
Cc1ccccc1C(=O)N1CCC(C(=O)Nc2ccc(S(=O)(=O)N3CCOCC3)cc2)CC1	n	x	n	n	n	n
O=C(NCCc1ccccc1)c1ccc(-c2ccc(F)cc2)o1	21.3µM	n	n	n	n	n
CCC1CCCCN1CC(=O)Nc1ccc2c(c1)OCCO2 (stereo not given)	23.9µM	x	n	n	n	u
COc1ccc(NC(=O)CSc2nc3nc(C)c(Cc4ccccc4Cl)c(C)n3n2)cc1OC	n	x	x	x	x	x
Cc1ccc(C)c(C(=O)COC(=O)c2ccc(C)c(S(=O)(=O)N3CCOCC3)c2)c1	n	x	n	n	n	u

Compound activity from PubChem.
